Consider 14 compounds from PubChem BioAssay (NCI).

Holding throughout (experiment): NCI-60 one-dose screen, 48 h (100 = growth as untreated, 0 = no growth, -100 = all killed)
Holding throughout (conditions): 10 µM unless noted

For test [1], the system named is T-47D breast.
Test [2] concerns BT-549 breast.
Test [3] deals with MDA-MB-435 melanoma.
Test [4] concerns SW-620 colon.
For test [5], the system named is MCF7 breast.
For test [6], the system named is HCT-116 colon.
The test system of test [7] is HCC-2998 colon.
Test [8] has as its system KM12 colon.

Compounds without any hit were thinned out: in the full panel of roughly 83,000, 20% have a hit.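 The endpoint reported here, percent growth, reads 100 for growth as untreated, 0 for no net growth and -100 for all cells dead.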 Unmarked numbers belong to inactive results. Activity calls are given as the source filed them. How the source made its calls: active means growth percent below 10; inactive means the rest.

Consider `CCN1C(=O)N(CC)C2Nn3c(s/c(=C\c4ccc([N+](=O)[O-])cc4)c3=O)=NC21` (configuration not stated), for which the growth in test [1] is 40.2%; in test [2], 95.2%; in test [3], 61.9%; in test [4], 60.2%; in test [5] it was 11%; in test [6] it was 18.2%. Also, the results for the growth in test [7] and in test [8] were 101% and 97.8%, respectively.

`Cc1cc(O)c(C2=NN(c3ccc(S(N)(=O)=O)cc3)C(/C=C/c3ccccc3)C2)cc1Cl` (configuration not stated): the growth in test [1] is 25.7%; in test [2], 52.4%; in test [3], 47.4%; in test [4], 51.9%; in test [5], 33.8%; in test [6], 10.6%. For the same compound, the growth was 50.5% in test [7] and 57.6% in test [8].

With `Cc1cc2nc3cc(C)c(N)cc3[n+](-c3ccccc3)c2cc1N`, the growth in test [1] was 14%; in test [2], 18.5%; in test [3], 67.2%; in test [4], 72.9%; in test [5], 32.7%; in test [6] it was 33.1%. Moreover, the growth in test [7] is 56.6%; in test [8], 28%.

Take `CCCCOc1nc2c(C)cccc2cc1-c1cc(-c2ccc(Cl)cc2)nc(-c2ccc(Cl)cc2)c1`: the growth was 99% in test [1]; 101% in test [2]; 102% in test [3]; 98.4% in test [4]; 96.9% in test [5]; 99.5% in test [6]. Further, the growth in test [7] is 108%; in test [8] it was 97.7%.

Take `OC(COc1ccccc1Cl)CN1CCN(c2cccc(Cl)c2)CC1` (configuration not stated): the growth in test [1] is 109%; in test [2], 95.5%; in test [3] it was 109%; in test [4] it was 110%; in test [5], 93.8%; in test [6] it was 98.3%. Besides, the results for the growth in test [7] and in test [8] were 114% and 104%, respectively.

For `C/C(=C\C(=O)c1ccc(Cl)cc1)c1ccc(Cl)cc1`, the growth in test [1] was 85.8%; in test [2], 103%; in test [3], 102%; in test [4], 99.3%; in test [5], 19.4%; in test [6] it was 101%. Besides, the growth in test [7] was 82.2%; in test [8], 26.2%.

On to `O=c1[nH]c2c(ccc3cnccc32)c2c1CCC2`, for which the growth was -7.41% (active) in test [1]; -51.7% (active) in test [2]; -60.1% (active) in test [3]; -11.9% (active) in test [4]; -4.54% (active) in test [5]; 4.41% (active) in test [6]. The values for the growth in test [7] and in test [8] were -51.8% (active) and -17.9% (active), respectively.

As to `O=C(/C=C/c1sc(Cl)nc1Cl)c1ccccc1`, the growth in test [1] was 98.3%; in test [2], 107%; in test [3] it was 99.4%; in test [4], 33%; in test [5] it was 32.8%; in test [6] it was 34%. Moreover, the growth was 49.3% in test [7] and 85.7% in test [8].

Turning to `O=C(CSc1nc2ccccc2[nH]1)Nc1cccc(Cl)c1`, the growth was 83.4% in test [1]; 103% in test [2]; 102% in test [3]; 95.7% in test [4]; 102% in test [5]; -54.9% (active) in test [6]. The growth in test [7] was 103%; in test [8] it was 99.5%.

Take `COc1ccc(-c2[nH]ncc2-c2cc3c(c(OC)c2)OCC(=O)N3)cc1`: the growth in test [1] is 27.2%; in test [2] it was 38.4%; in test [3] it was -56.6% (active); in test [4], 12.6%; in test [5] it was 15.6%; in test [6], 13%. Also, the figures for the growth in test [7] and in test [8] were 35.2% and 23.1%, respectively.

`COc1nc2ccccc2cc1-c1nc2c(cnn2-c2ccccc2)c(=O)[nH]1`: the growth was 50.1% in test [1]; 38.5% in test [2]; -20.9% (active) in test [3]; 20.8% in test [4]; 20.9% in test [5]; 42.1% in test [6]. The growth in test [7] was 73.3%; in test [8], 29%.

Turning to `c1ccc2cc(C[n+]3ccn(CCCCCCCCCCCCn4cc[n+](Cc5ccc6ccccc6c5)c4)c3)ccc2c1`, the growth in test [1] was -53.1% (active); in test [2] it was -82.8% (active); in test [3] it was -97.1% (active); in test [4], -55.7% (active); in test [5], -70.5% (active); in test [6], -61.8% (active). Also, the growth in test [7] was -83.4% (active); in test [8], -86.9% (active).

For `Cc1ccc(C(=O)N/N=C/c2cccc(Oc3ccccc3)c2)cn1`, the growth in test [1] was 66.3%; in test [2], 38.1%; in test [3], -48% (active); in test [4] it was 29.3%; in test [5], 37.2%; in test [6], 32.8%. The figures for the growth in test [7] and in test [8] were 55.4% and 22.8%, respectively.

Regarding `Cc1ccc2sc3c(NCCCN)nc4ccccc4c3c(=O)c2c1`, the growth is 54.6% in test [1]; 96.8% in test [2]; -71.7% (active) in test [3]; -79.7% (active) in test [4]; -21.2% (active) in test [5]; -53.2% (active) in test [6]. The results for the growth in test [7] and in test [8] were -86.1% (active) and -74.6% (active), respectively.
